{"source": "PubChem BioAssay (NCATS)", "note": "Records with an inconclusive call do not appear. Entries that show only a call come without a potency. Calls of active or inactive are those of the source. Calls follow the shape of the dose curve; as a rule, active = well fitted cell-killing curve with a large enough effect; inconclusive = small, poorly fitted or top-dose-only effect; inactive = flat fitted curve, though single readings scatter. Potency is read from the fitted curve at half-maximal effect.", "data": [{"assay": "Cell Viability - LYMP1-002 - Assay at 40 hr (AID 994); also: nearly all actives have a fitted effect of over 60% in size", "conditions": "LYMP1-002 lymphoblastoid cell viability; series mostly up to 92.2 µM", "description": "NIH Chemical Genomics Center [NCGC]\nNIH Molecular Libraries Screening Centers Network [MLSCN]\nNational Institutes of Environmental Health Sciences [NIEHS]\nNational Toxicology Program [NTP]\nWe have developed a 1536-well cell-based assay for quantitative high throughput screening (qHTS) against a number of cell lines to determine in vitro cytotoxicity of small molecules. This particular assay uses a human lymphoblastoid cell line (LYMP1-002) purchased from Coriell Institute for Medical Research.\nNCGC Assay Protocol Summary:\nThe CellTiter-Glo luminescent cell viability assay (Promega) is a homogeneous method to measure the number of viable cells in culture. The end point readout of this assay is based on quantitation of intracellular ATP, an indicator of metabolic activity, using the luciferase reaction. Luciferase catalyzes the oxidation of beetle Luciferin to oxyluciferin and light in the presence of ATP. The luminescent signal is proportional to amount of ATP present.\nUsing the CellTiter-Glo luminescent cell viability assay, the amount of cellular ATP was measured in the lymphoblastoid cell line with complete culture medium following compound treatment for 40 hours. The assay was performed in opaque white Kalypsys 1536-well plates. In the screen, tetraoctylammonium bromide was used as positive control. Library compounds were measured for their ability to cause acute toxicity in the cell line, as reflected by a decrease in intracellular ATP levels, in a concentration-dependent manner. […] AC50 values were determined from concentration-response data modeled with the standard Hill equation.\nqHTS protocol for CellTiter Glo lymphoblastoid cellular assay\n[Step] [Parameter] [Value] [Description]\n1. Reagent; 5 uL; 2500 lymphoblastoid cells/well\n2. Time; 5 hr; 37 C incubation\n4. Controls; 23 nL; Tetraoctylammonium bromide 6.4pM to 92 uM\n5. Time; 40 hr; 37 C incubation\n6. Reagent; 5 uL; CellTiter Glo reagent\n7. Time; 30 min; Room Temperature\n8. Detection; Luminescence; Viewlux plate reader\nKeywords: cell viability, cytotoxicity, lymphoblastoid cell line, luminescence, NTPHTS, NTPHTS_NCGC, NIEHS, DSSTox, MLSMR, MLSCN, NIH Roadmap, qHTS, NCGC", "values": [{"smiles": "O=C1c2c(O)cccc2Cc2cccc(O)c21", "Potency": "inactive"}, {"smiles": "Oc1cccc(O)c1", "Potency": "inactive"}, {"smiles": "Nc1ccc(S(=O)(=O)Nc2nccs2)cc1", "Potency": "inactive"}, {"smiles": "COc1ccccc1O", "Potency": "inactive"}, {"smiles": "NCCNCCNCCNCCN", "Potency": "inactive"}, {"smiles": "[Cl][In]([Cl])[Cl]", "Potency": "inactive"}, {"smiles": "CCCCOC(=O)c1ccc(O)cc1", "Potency": "inactive"}, {"smiles": "CC1(C)[C@@H]2CC[C@@]1(C)C(=O)C2", "Potency": "inactive"}, {"smiles": "NC(=O)c1ncn([C@@H]2O[C@H](CO)[C@@H](O)[C@H]2O)n1", "Potency": "inactive"}, {"smiles": "Cc1cc(CC(=O)O)n(C)c1C(=O)c1ccc(Cl)cc1", "Potency": "inactive"}, {"smiles": "CC12CCC(CC1)C(C)(C)O2", "Potency": "inactive"}, {"smiles": "Cc1cc2nc3c(=O)[nH]c(=O)nc-3n(C[C@H](O)[C@H](O)[C@H](O)CO)c2cc1C", "Potency": "inactive"}, {"smiles": "O=C1O[C@H]([C@@H](O)CO)C(O)=C1O", "Potency": "inactive"}, {"smiles": "Cc1c(O)cccc1C(=O)N[C@@H](CSc1ccccc1)[C@H](O)CN1C[C@H]2CCCC[C@H]2C[C@H]1C(=O)NC(C)(C)C", "Potency": "31.6 µM (active)"}, {"smiles": "CCCCCCCCCCCCOS(=O)(=O)O", "Potency": "inactive"}, {"smiles": "C[C@]12C[C@H](O)[C@H]3[C@@H](CCC4=CC(=O)CC[C@@]43C)[C@@H]1CC[C@@H]2C(=O)CO", "Potency": "inactive"}, {"smiles": "NCCNCCNCCN", "Potency": "inactive"}]}]}
